The target in the experiment is Genome polyprotein (dengue virus type 2) (UniProt P29990).
Setting [1] is: Thailand/16681/1984, Concentration 25.0 uM, Number of replicates 1.0.

Screen size: about 2,000 compounds; about 110 (5.5%) showed an effect of 50% or more. The sample as a whole holds a higher share of strong results than the screen did.

Consider `Cc1ccc(NC(=O)C2CCN(c3ccc(C=O)cc3)CC2)cc1Br`, for which the inhibition under setting [1] worked out at 8.71%.

In the case of `CC(C)Cn1cccc(C(=O)Nc2ccncc2C(F)(F)F)c1=O`, the inhibition runs as follows: (Thailand/16681/1984, Concentration 49.5 uM, Number of replicates 2.0, Standard deviation 5.23322293563183 %) -3.89%; (Thailand/16681/1984, Concentration 99.01 uM, Number of replicates 2.0, Standard deviation 0.16283923825626637 %) -4.73%; (Thailand/16681/1984, Concentration 198.0 uM, Number of replicates 2.0, Standard deviation 1.971758036933884 %) -6.94%.

`O=Cc1ccc(N2CCC(C(=O)N3CCN(C(=O)[C@H]4COc5ccccc5O4)CC3)CC2)cc1`: the inhibition under setting [1] was found to be 13%.

With `NCc1cccc(NC(=O)[C@H]2CC(F)(F)CN2C(=O)OCc2ccccc2)c1`, the inhibition reads like this: (Thailand/16681/1984, Concentration 49.5 uM, Number of replicates 2.0, Standard deviation 3.8817212285914895 %) -3.13%; (Thailand/16681/1984, Concentration 99.01 uM, Number of replicates 2.0, Standard deviation 4.048573795130085 %) -2.21%; (Thailand/16681/1984, Concentration 198.0 uM, Number of replicates 2.0, Standard deviation 4.090127173867097 %) -1.49%.

With `O=Cc1ccc(N2CCC(C(=O)N(Cc3ccco3)Cc3cccs3)CC2)cc1`, the inhibition under setting [1] worked out at 11%.

Turning to `Cc1cc(CO)c2cccc(NC(=O)c3ccc(N)nn3)c2n1`, the inhibition is, setting by setting: (Thailand/16681/1984, Concentration 49.95 uM, Number of replicates 2.0, Standard deviation 1.176901179972867 %) 11%; (Thailand/16681/1984, Concentration 99.9 uM, Number of replicates 2.0, Standard deviation 1.886285239678155 %) 19.5%.

In the case of `C[C@@H](Cc1ccc(C(F)(F)F)cc1)NC(=O)C1CCN(c2ccc(C=O)cc2)CC1`, the inhibition under setting [1] was determined as 8.27%.

In the case of `O=Cc1ccc(N2CCC(C(=O)NCC34CC5CC(CC(C5)C3)C4)CC2)cc1`, the inhibition under setting [1] was 11.8%.

Take `c1ccc2[nH]c(CN3CC[C@H](c4c[nH]c5ccccc45)C3)cc2c1`: the inhibition by setting is: (Thailand/16681/1984, Concentration 49.5 uM, Number of replicates 2.0, Standard deviation 0.7608740215940771 %) 4.51%; (Thailand/16681/1984, Concentration 99.01 uM, Number of replicates 2.0, Standard deviation 0.30587350380986955 %) 4.39%; (Thailand/16681/1984, Concentration 198.0 uM, Number of replicates 2.0, Standard deviation 0.6449469231287406 %) 3.06%.

With `Cc1c(Br)cnc(NC(=O)C2CCN(c3ccc(C=O)cc3)CC2)c1[N+](=O)[O-]`, under setting [1], the inhibition turned out to be 13.3%.

As to `Cc1nn(Cc2nnc(C(C)C)o2)cc1C1CCNCC1`, the inhibition was -1.09% (Thailand/16681/1984, Concentration 49.5 uM, Number of replicates 2.0, Standard deviation 1.2271984598057826 %); -1.28% (Thailand/16681/1984, Concentration 99.01 uM, Number of replicates 2.0, Standard deviation 0.3137269789739955 %); -1.14% (Thailand/16681/1984, Concentration 198.0 uM, Number of replicates 2.0, Standard deviation 0.585185347191749 %).

As for `O=Cc1ccc(N2CCC(C(=O)N3CCN(c4ncccn4)CC3)CC2)cc1`, the inhibition under setting [1] turned out to be 13.4%.

`O=C(N[C@H]1CCOC1)c1cc(Cl)ccc1NS(=O)(=O)c1ccc(Oc2ccccc2Cl)cc1`: the inhibition stood at 64.1% (Thailand/16681/1984, Concentration 49.5 uM, Number of replicates 2.0, Standard deviation 0.8156312071794307 %); 63.6% (Thailand/16681/1984, Concentration 99.01 uM, Number of replicates 2.0, Standard deviation 0.42939613872644544 %); 53% (Thailand/16681/1984, Concentration 198.0 uM, Number of replicates 2.0, Standard deviation 0.707503298737338 %).

For `O=C(NC[C@H]1CCOC1)c1cc(Cl)ccc1NS(=O)(=O)c1ccc(Oc2ccccc2Cl)cc1`, the inhibition was 78.1% (Thailand/16681/1984, Concentration 49.5 uM, Number of replicates 2.0, Standard deviation 2.9570930238802475 %); 83.4% (Thailand/16681/1984, Concentration 99.01 uM, Number of replicates 2.0, Standard deviation 0.09728436725720986 %); 79% (Thailand/16681/1984, Concentration 198.0 uM, Number of replicates 2.0, Standard deviation 0.16101849440059574 %).

Turning to `O=S(=O)(NC1CCCCC1)c1ccc(Oc2ccccc2Cl)cc1`, the inhibition is, setting by setting: (Thailand/16681/1984, Concentration 49.5 uM, Number of replicates 2.0, Standard deviation 1.7919780415060578 %) 0.164%; (Thailand/16681/1984, Concentration 99.01 uM, Number of replicates 2.0, Standard deviation 2.26588512977007 %) 2.51%; (Thailand/16681/1984, Concentration 198.0 uM, Number of replicates 2.0, Standard deviation 2.2194744531827233 %) 5.38%.

On to `Cc1cc(CN)c2cccc(Cl)c2n1`, for which the inhibition runs as follows: (Thailand/16681/1984, Concentration 49.95 uM, Number of replicates 2.0, Standard deviation 5.413623438036859 %) -7.74%; (Thailand/16681/1984, Concentration 99.9 uM, Number of replicates 2.0, Standard deviation 5.696602605148216 %) -7.99%.

With `CN(CCO[Si](C)(C)C(C)(C)C)C(=O)C1CCN(c2ccc(C=O)cc2)CC1`, the inhibition under setting [1] was found to be 11.8%.

Take `Cc1cc(CO)c2cccc(Cc3cccc(NC(=O)C(=O)c4ccco4)c3)c2n1`: the inhibition by setting is: (Thailand/16681/1984, Concentration 49.95 uM, Number of replicates 2.0, Standard deviation 2.5499602835301056 %) -0.234%; (Thailand/16681/1984, Concentration 99.9 uM, Number of replicates 2.0, Standard deviation 0.7837509937910023 %) -0.946%.

For `Cc1cc(C(=O)N2CCN(C(=O)c3cc(C(C)(F)F)n[nH]3)CC2)cc2nn[nH]c12`, the inhibition is, setting by setting: (Thailand/16681/1984, Concentration 49.5 uM, Number of replicates 2.0, Standard deviation 0.5040908488530289 %) 1.22%; (Thailand/16681/1984, Concentration 99.01 uM, Number of replicates 2.0, Standard deviation 0.07028947937337628 %) 1.9%; (Thailand/16681/1984, Concentration 198.0 uM, Number of replicates 2.0, Standard deviation 0.7181064342983147 %) 2.65%.

With `O=Cc1ccc(N2CCC(C(=O)N[C@@H](CCO)c3ccccc3F)CC2)cc1`, under setting [1], the inhibition came to 11.4%.

For the compound `CNC(=O)[C@H]1CN(S(=O)(=O)c2ccc(Oc3ccccc3Cl)cc2)CCO1`, the inhibition by setting is: (Thailand/16681/1984, Concentration 49.5 uM, Number of replicates 2.0, Standard deviation 0.2669928674711758 %) -4.8%; (Thailand/16681/1984, Concentration 99.01 uM, Number of replicates 2.0, Standard deviation 0.624095865646037 %) -4.22%; (Thailand/16681/1984, Concentration 198.0 uM, Number of replicates 2.0, Standard deviation 0.6183745152543801 %) -5.47%.

Consider `Nc1ccc(Cl)c2cccnc12`, for which the inhibition (Thailand/16681/1984, Concentration 49.95 uM, Number of replicates 2.0, Standard deviation 3.8383177085719704 %) is -6.59% and the inhibition (Thailand/16681/1984, Concentration 99.9 uM, Number of replicates 2.0, Standard deviation 5.003138959022175 %) was -3.71%.

`Nc1ccnc2c(Cl)cccc12`: the inhibition was -9.22% (Thailand/16681/1984, Concentration 49.95 uM, Number of replicates 2.0, Standard deviation 2.736837302484984 %) and -8.19% (Thailand/16681/1984, Concentration 99.9 uM, Number of replicates 2.0, Standard deviation 4.13445849353631 %).

In the case of `Nc1cccc2c(Cl)ccnc12`, the inhibition came out at 25.3% (Thailand/16681/1984, Concentration 49.95 uM, Number of replicates 2.0, Standard deviation 9.3539447807875 %) and 68.2% (Thailand/16681/1984, Concentration 99.9 uM, Number of replicates 2.0, Standard deviation 4.02175613474424 %).

For the origin of these results see ChEMBL document CHEMBL5606460, “ASAP - DENV-2 NS2B-NS3 protease fluorescence single point” (2024).
